Screens from PubChem.
Shown are actives, neighbours in structure and some others; about 17% of the full set was active somewhere.
TDP1 cell noCPT: qHTS for Inhibitors of human tyrosyl-DNA phosphodiesterase 1 (TDP1): qHTS in cells in absence of CPT; AID 686978, 2013; DT40 Tdp1-/- hTDP1 cells, no CPT, ATP luminescence, 48 h; actives 15% (n = 420,000); Potency, µM (highest dose often 46.2 µM), without a hit: at the highest dose activity change, negative = growth inhibition, usual class: inhibitors; also: % is scaled to controls: 0 for no effect and ±100 for the full control effect; nearly all actives have a fitted effect of over 55% in size
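Growth kinetics read by CellTiter-Glo luminescence after ≥48 hr at 37 °C. Cells: DT40 Tdp1-/- stably carrying human TDP1, 400 per well, compound exposure in the absence of CPT (DMSO vehicle).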
HT1080-NT tox: kills 2HG-producing HT-1080-NT fibrosarcoma cells. HT-1080-NT fibrosarcoma viability, CellTiter-Glo ATP luminescence, 48 h. Potency, µM (series often up to 46.1 µM), for the others: top-dose activity, negative = less viability, usual class: cytotoxic. actives 1.6% (n = 360,000). AID 686970;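 also: NT is the 2HG producing partner of a matched IDH1 knockdown line; 0% = DMSO-treated cells and -100% = media-only wells without cells; nearly all actives have a fitted effect of over 55% in size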
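750 cells/well, RPMI + 5% FBS; 2 h settle, compound pin-transfer, 48 h at 37 degrees C. CellTiter-Glo 10 min RT, luminescence. Normalized to DMSO and media-only wells.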
HT1080 IDH1KD tx: HT-1080 IDH1 knockdown cell toxicity (counter line); AID 686971; Potency, µM (doses to about 46.1 µM), inactives show at the top dose activity, negative = toxicity, most hits filed as cytotoxic; actives 2% (n = 360,000); HT-1080 IDH1 knockdown viability, ATP luminescence, 48 h;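 also: 0% = DMSO wells and -100% = cell-free medium wells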
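Assay cells: HT-1080 with IDH1 knockdown, 750 per well, RPMI/5% FBS. Exposure: 48 h at 37 °C following 2 h pre-incubation. Read: CellTiter-Glo luminescence; fitted concentration-response, curve class assigned.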
HepG2 tox: counter-screen for TGF-b inhibitors: cytotoxicity in HepG2 cells. HepG2 CAGA-GFP viability, ATP luminescence, 18 h. Potency, µM (series often up to 46.1 µM), inactives show at the highest dose activity change, negative = cytotoxicity, usual class: cytotoxic. actives 0.76% (n = 410,000). AID 588856
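CellTiter-Glo luminescence gave cytotoxicity after 18 hours at 37 degrees C. The cells were HepG2 CAGA-GFP in 1% FBS DMEM, stimulated with 500 pg/mL TGF-beta after compound addition. %Activity was normalised to no-cell wells (complete cell-killing) and DMSO (no toxicity), and curves were fitted and classified.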
TGFb inhibitor: blocks TGF-b signaling | HepG2 CAGA-GFP TGF-b/SMAD3 reporter, GFP fluorescence, 18 h; TGF-beta stimulated, 500 pg/mL final | Potency, µM (top dose mostly 46.1 µM), for inactives: at the highest dose activity, negative = inhibition, hits mostly inhibitors | actives 1.2% (n = 410,000); also: % is scaled to controls: 0 for no effect and ±100 for the full control effect; nearly all actives have a fitted effect of over 65% in size
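Inhibition was scored as loss of TGF-beta-induced (500 pg/mL final, 18 hours, 37 degrees C) GFP in HEPG2 cells carrying a CAGA-GFP reporter, in DMEM with 1% FBS. Well GFP was summed per cell; Activity was normalised to unstimulated and stimulated DMSO wells, then concentration-response fitting.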
TDP1 cell CPT: growth inhibition of DT40 Tdp1-/-;hTDP1 cells with camptothecin (screen for TDP1 inhibitors); Potency, µM (doses to about 46.2 µM), without a hit: at the highest dose activity change, negative = growth inhibition, most hits filed as inhibitors; actives 12% (n = 420,000); chicken DT40 Tdp1-/-;hTDP1 cells + 20 nM CPT, ATP luminescence, 48 h; also: % is scaled to controls: 0 for no effect and ±100 for the full control effect; nearly all actives have a fitted effect of over 55% in size
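Chicken DT40 Tdp1-/- cells complemented with human TDP1, 400 cells/well, exposed to compounds plus 20 nM camptothecin for at least 48 h at 37 C; viability read as ATP content by CellTiter-Glo luminescence.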
* hit, by the source's call; ? = inconclusive; · = not tested or not shown; [ ] = dose if it differs, or a comment. Calls follow the shape of the dose curve; as a rule, active = well fitted curve in the direction sought with a large enough effect; inconclusive = small, poorly fitted or top-dose-only effect, or another doubt; inactive = no such curve, though single readings can be large; an effect the other way counts as inactive or inconclusive. Potency is read from the fitted curve at half-maximal effect.

SMILES	TDP1 cell noCPT	HT1080-NT tox	HT1080 IDH1KD tx	HepG2 tox	TGFb inhibitor	TDP1 cell CPT
Nc1nn(-c2ccccc2)c(N)c1N=Nc1cccc(F)c1	2.6µM*	16µM*	5.8µM*	-4%	?	1.6µM*
CC(=O)Nc1nc(-c2ccccc2)c(-c2ccccc2)s1	?	-13%	-10%	·	·	?
CC(=O)c1cccc(-c2ccnc3c2CC(C(=O)Nc2cccc(NS(C)(=O)=O)c2)O3)c1 (stereo not drawn)	9.2µM*	?	18µM*	-72%	3%	15µM*
COc1cccc(-c2ccc(CN3C(C(C)C)C(=O)N(Cc4cn(CCC5OCCO5)nn4)CCS3(=O)=O)cc2)c1OC (stereo not drawn)	?	-20%	-23%	-8%	11%	21µM*
COc1ccc(OC)c(C2=NS(=O)(=O)N(C)C(C(=O)Nc3ccc(F)cc3F)=C2)c1	7.3µM*	-25%	-16%	-14%	?	16µM*
CCc1cc(SC#N)cc(C)c1NC(=O)CCl	1.6µM*	?	?	-88%	7.1µM*	1.5µM*
COc1ccccc1CNC(=O)C/C(C)=N/NC(=O)COc1ccc(C)cc1Br	12µM*	?	-14%	-1%	-25%	12µM*
C=CCn1c2ccccc2c(=O)c2cc(C#Cc3ccccn3)ccc21	18µM*	-23%	-7%	0%	?	26µM*
COc1ccc(N2C(=O)CC(Nc3ccc(C)cc3)C2=O)cc1 (stereo not drawn)	-3%	-5%	0%	-4%	23%	4%
COc1ccc(-c2nc(N)ncc2-c2ccccc2OC)c(O)c1	-23%	-2%	-3%	-24%	-24%	?
COc1ccccc1COc1cccn2c(N(C)C(=O)CCC3CCCC3)c(C)nc12	15µM*	?	?	-34%	-17%	18µM*
NC(Cc1ccccc1)c1csc(Nc2ccc(C(=O)c3ccccc3)cc2)n1 (stereo not drawn)	8.2µM*	?	?	-101%	?	15µM*
Cc1ncc([N+](=O)[O-])n1CCOC(=O)c1ccc(Cl)cc1Cl	-15%	-3%	-1%	-40%	-4%	-20%
Cc1cc(C)c(NS(=O)(=O)c2ccc3c(c2)NC(=O)CCS3)c(C)c1	15µM*	-1%	-6%	-14%	-12%	?
COC(=O)[C@]12CCCCC=C1N(Cc1cccc3ccccc13)C(=O)[C@H](CC(=O)NCCCN1CCCC1=O)C2	16µM*	5%	0%	·	·	?
O=C(Nc1nc(OCC(F)(F)F)cnc1/C=C\c1ccccc1)c1ccccc1	?	-3%	0%	-30%	-9%	-15%
O=S1(=O)CC(c2ccccc2)=NN=C(c2ccccc2)C1	?	16%	7%	-57%	-25%	?
c1nc(SSc2ncnc3nc[nH]c23)c2[nH]cnc2n1	7.3µM*	2.3µM*	1.3µM*	-65%	0%	5.8µM*
CCCn1c(SCN2C(=O)c3ccccc3C2=O)nc2cc(Cl)ccc2c1=O	23µM*	-5%	0%	-59%	-15%	21µM*
CCOC(=O)C1Oc2ccccc2C(c2ccc(C)cc2)=C1C(=O)OC (stereo not drawn)	?	-1%	2%	-22%	-11%	?
O=C(COC(=O)C12CC3CC(CC(C3)C1)C2)Nc1nccs1	-2%	18%	11%	-16%	5%	-8%
O=C1CCc2cc(S(=O)(=O)Nc3ccccc3F)cc3c2N1CCC3	-14%	4%	4%	-20%	-5%	1%
CC(=O)c1ccc(N(C(=O)Cn2nnc(-c3ccccc3)n2)C(C(=O)NC2CCCCC2)c2ccccn2)cc1 (stereo not drawn)	-6%	4%	1%	7%	-3%	-5%
Cc1ccccc1-c1cc(N(C)Cc2ccco2)ncn1	-8%	·	·	·	·	?
O=C(C[n+]1cc(-c2ccc(F)cc2)n2c1CCC2)OCc1ccccc1	0%	2%	2%	3%	5%	-10%
SMILES	TDP1 cell noCPT	HT1080-NT tox	HT1080 IDH1KD tx	HepG2 tox	TGFb inhibitor	TDP1 cell CPT
Cc1cccc(Nc2ncnc3onc(-c4cccc(Cl)c4)c23)c1	?	1%	-1%	-2%	?	21µM*
COc1ccc(NC(=O)COc2ccc(S(=O)(=O)NC3CCCCC3)cc2)c(OC)c1	16µM*	·	·	-18%	-34%	15µM*
COC(=O)c1cc(CNC(=O)c2ccccc2OC)cc(NC(=O)c2ccccc2F)c1	16µM*	·	·	·	·	21µM*
Cc1cc(C)c(OCC(=O)OCC(=O)NCc2ccco2)c(C)c1	-7%	6%	5%	-3%	-2%	-4%
Cc1ccc(-n2ncc(C(=O)NCc3ccccn3)c2C2CCN(C(=O)OC(C)(C)C)CC2)cc1C	18µM*	·	·	-25%	-13%	?
CCC(=O)N(C)C[C@@H]1Oc2ncc(Br)cc2C(=O)N([C@@H](C)CO)C[C@H]1C	-18%	?	11%	-13%	-1%	6%
COc1cc(CN(C)C)cc(C=O)c1O	-11%	-6%	-2%	-2%	5%	3%
O=C(C1CCCCC1)N(CCN1CCN(c2ccccc2CO)CC1)c1ccccn1	10µM*	·	·	·	·	?
Cc1[nH]n(-c2ccccc2)c(=O)c1/C=N/NC(=O)c1cccc(F)c1	4.1µM*	10µM*	7.3µM*	16µM*	?	5.2µM*
COC(=O)c1sc2cccc(F)c2c1S(=O)(=O)Nc1ccc(C)cc1Cl	14%	·	·	-4%	1%	-11%
CSc1ncccc1C(=O)N1CCN(S(=O)(=O)c2cc(C)ccc2C)CC1	-28%	4%	0%	-29%	13%	-12%
COc1ccc(-c2c(-c3ccc4c(c3)OCO4)noc2-c2ccsc2)cn1	14µM*	·	·	-26%	?	13µM*
Nc1ccccc1SC(CC(=O)c1ccccc1)c1cccc([N+](=O)[O-])c1 (stereo not drawn)	5.2µM*	?	?	-114%	?	16µM*
CC(C)Cc1nnc(NC(=O)CCC(=O)N2CCN(c3ccccc3)CC2)s1	-3%	-1%	-2%	-6%	-14%	-25%
Cc1ccc(OCCn2c(C)nc3ccccc32)cc1	?	-10%	?	-22%	-25%	?
O=C(Nc1cccc(C(F)(F)F)c1)c1cccnc1N1CCN(c2ccccc2)CC1	18µM*	?	-2%[9.24 µM]	-30%	?	?
